We go through five compounds from PubChem BioAssay.

Structures are written as SMILES. Activity calls are given as the source filed them.

The nature of assay [1]: small molecules captured by biotinylated probe aFSTL3 – biochemical, small-molecule microarray, fluorescence 635/667, stem cell growth factor project, primary screen (AID 1064).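 Further: measures binding of the biotinylated anti-FSTL3 antibody to printed compounds.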 The note with it: higher = more signal.
Assay [2] in a line: binders from COS7 lysate, DM2A8 probe, primary screen, torsin A project, cell lysate, small-molecule microarray, fluorescence 635/667 (AID 1065). The note with it: higher = more signal, COS7 lysate expressing mutant human TOR1A.
The nature of assay [3]: small molecules captured by biotinylated probe aFGF2 – biochemical, small-molecule microarray, fluorescence 635/667, stem cell growth factor project, primary screen (AID 1067).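 Further: measures binding of biotinylated aFGF2 protein to printed compounds on slides; z-score merges feature fluorescence and signal-to-noise across triplicate slides.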 The conditions noted are these: higher = more signal.
A short description of assay [4]: small molecules captured by biotinylated probe aFGF10 – biochemical, small-molecule microarray, fluorescence 635/667, stem cell growth factor project, primary screen (AID 1071).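 Further: score merges 667 nm spot intensity and signal to noise from triplicate slides.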 The conditions noted are these: higher = more signal.
The target of assay [5] is Neurogenic locus notch homolog protein 2 (Homo sapiens) (UniProt Q04721). In words: small molecules binding Notch2 protein – biochemical, small-molecule microarray, 635 nm fluorescence, stem cell growth factors, primary screen (AID 1073). The conditions noted are these: higher = more signal.
Assay [6] deals with Pro-neuregulin-1, membrane-bound isoform (Homo sapiens) (UniProt Q02297). In words: small molecules binding neuregulin-1 protein – biochemical, small-molecule microarray, fluorescence 635/667, psychiatric disease protein project, primary screen (AID 1075).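 Further: score combines 667 nm spot fluorescence with signal to noise.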 The conditions noted are these: NRG1 binding, 635 nm fluorescence, higher = more signal.
Pro-neuregulin-1, membrane-bound isoform (Homo sapiens), sequence (Q02297 whole entry, looked up, the tested form may be a part, canonical isoform): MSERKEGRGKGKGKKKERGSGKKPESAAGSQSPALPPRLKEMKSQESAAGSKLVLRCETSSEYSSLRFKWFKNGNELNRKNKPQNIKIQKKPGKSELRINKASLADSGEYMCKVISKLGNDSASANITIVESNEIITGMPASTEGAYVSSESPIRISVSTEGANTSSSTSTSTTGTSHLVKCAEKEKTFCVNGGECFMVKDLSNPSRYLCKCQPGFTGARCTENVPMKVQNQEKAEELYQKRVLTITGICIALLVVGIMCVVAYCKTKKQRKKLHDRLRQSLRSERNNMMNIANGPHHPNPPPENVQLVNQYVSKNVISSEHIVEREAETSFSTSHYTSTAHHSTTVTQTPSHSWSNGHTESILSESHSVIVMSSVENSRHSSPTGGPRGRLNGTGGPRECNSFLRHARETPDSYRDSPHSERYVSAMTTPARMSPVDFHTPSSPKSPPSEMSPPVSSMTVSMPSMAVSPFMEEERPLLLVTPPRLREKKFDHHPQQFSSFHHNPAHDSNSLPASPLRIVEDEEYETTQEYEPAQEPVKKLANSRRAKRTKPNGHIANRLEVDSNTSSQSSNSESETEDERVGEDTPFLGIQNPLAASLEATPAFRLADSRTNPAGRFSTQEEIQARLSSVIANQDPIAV
Assay [7] has as its system Neuregulin-1 EGF-like domain. In words: small molecules binding NRG1 EGF domain – biochemical, small-molecule microarray, 635 nm fluorescence, primary screen (AID 1081).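 Further: binding of the protein to compounds printed on small-molecule microarray slides.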 The note with it: higher = more signal.
Assay [8] can be described thus: FRG1 expression reporter modulators in myotubes – cell-based, C2C12 myotubes, firefly/Renilla luciferase, luminescence, FRG1 inhibition for FSHD, primary screen (AID 1084). The conditions noted are these: FRG1 promoter luciferase, higher = more signal, called active from +8 up or from −8 down.
The nature of assay [9]: small molecules captured by biotinylated probe aFST – biochemical, small-molecule microarray, fluorescence 635/667, stem cell growth factor project, primary screen (AID 1086).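 Further: score merges 667 nm fluorescence with signal-to-noise of each printed compound spot.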 The conditions noted are these: higher = more signal.
A short description of assay [10]: binders of probe aHhip on microarray, primary screen, stem cell growth factor project, biochemical, small-molecule microarray, fluorescence 635/667 (AID 1087).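 Further: score merges spot fluorescence at 667nm with spot signal to noise ratio.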 The note with it: higher = more signal.
Assay [11] has as its system PRMT1 (protein arginine N-methyltransferase 1). In words: small molecules binding arginine methyltransferase PRMT1 – biochemical, small-molecule microarray, 635 nm fluorescence, primary screen (AID 1088).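 Further: binding of Prmt1 protein to compounds spotted on small-molecule microarray slides.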 The conditions noted are these: higher = more signal.
Assay [12] is described as follows: growth effects on S. cerevisiae YJM789 – YJM789 clinical isolate, OD600, 24 h, basal, primary screen (AID 1089).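 Further: growth of clinical yeast isolate S. cerevisiae YJM 789 seeded 1000 cells per well; test concentration not given here.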 The note with it: higher = more signal, called active from +8 up or from −8 down.
Assay [13] can be described thus: S. pombe growth modifiers, basal conditions – strain 972, OD600, 24 h, no modulator, primary screen (AID 1090).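 Further: basal condition with compound alone and no growth modifier present; test concentration not given here.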 The note with it: S. pombe 972 growth, higher = more signal, called active from +8 up or from −8 down.
A short description of assay [14]: budding yeast growth modifiers under rapamycin – strain BY4716, OD600, 96 h, primary screen (AID 1091). Further: test concentration not given here. The note with it: S. cerevisiae BY4716 + rapamycin, higher = more signal, called active from +8 up or from −8 down.
For assay [15], the target named is Torsin-1A-interacting protein 2 (Homo sapiens) (UniProt Q8NFQ8). In words: small molecules binding lysate-expressed LULL1 – cell lysate, human LULL1 lysate, 635/667 nm fluorescence, primary screen (AID 1092).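 Further: probe is lysate of COS7 cells overexpressing human LULL1; score merges per-feature 667 nm fluorescence with signal-to-noise.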 The conditions noted are these: small-molecule microarray, hLULL1 lysate binding, 635 nm fluorescence; higher = more signal.
Torsin-1A-interacting protein 2 (Homo sapiens), sequence (Q8NFQ8 whole entry, looked up): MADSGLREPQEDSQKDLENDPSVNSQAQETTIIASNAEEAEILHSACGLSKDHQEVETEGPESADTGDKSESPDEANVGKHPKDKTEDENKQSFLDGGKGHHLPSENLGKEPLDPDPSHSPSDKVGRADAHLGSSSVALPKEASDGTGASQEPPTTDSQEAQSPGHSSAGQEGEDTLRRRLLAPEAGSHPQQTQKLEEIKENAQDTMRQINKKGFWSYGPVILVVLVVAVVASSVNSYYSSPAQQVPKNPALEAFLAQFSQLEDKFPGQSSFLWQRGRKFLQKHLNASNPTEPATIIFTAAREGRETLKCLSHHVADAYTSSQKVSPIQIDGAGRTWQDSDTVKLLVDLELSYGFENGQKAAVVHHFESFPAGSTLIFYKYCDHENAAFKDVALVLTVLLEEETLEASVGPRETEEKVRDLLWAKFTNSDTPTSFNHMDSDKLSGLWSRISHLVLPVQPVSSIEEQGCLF
Assay [16] can be described thus: optical density change of DRC41 E. coli – strain DRC41, OD650, 24 h, E. coli filamentation project, primary screen (AID 1093).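 Further: MC1000 strain lacking acrAB efflux and sulA so SOS filamentation is blocked; test concentration not given here.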 The conditions noted are these: E. coli DRC41 growth, higher = more signal, called active from +8 up or from −8 down.
Assay [17] can be described thus: probe aLefty2 binding to arrayed compounds – biochemical, biotinylated probe, 635/667 nm fluorescence, primary screen (AID 1094).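 Further: score merges spot fluorescence near 667 nm with spot signal-to-noise ratio.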 The note with it: small-molecule microarray, higher = more signal.
Assay [18] relates to Noggin (protein binding on small-molecule microarray). In words: small molecules binding Noggin protein – biochemical, 635/667 nm fluorescence, primary screen (AID 1095).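 Further: score merges 667 nm feature fluorescence with signal to noise over triplicate slides.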 The conditions noted are these: 635 nm fluorescence, higher = more signal.
In assay [19] the target is Neurogenic locus notch homolog protein 3 (Homo sapiens) (UniProt Q9UM47). In words: small molecules binding NOTCH3 protein – biochemical, 635/667 nm fluorescence, primary screen (AID 1096). The conditions noted are these: small-molecule microarray, 635 nm fluorescence, higher = more signal.
Neurogenic locus notch homolog protein 3 (Homo sapiens), sequence (Q9UM47 whole entry, looked up): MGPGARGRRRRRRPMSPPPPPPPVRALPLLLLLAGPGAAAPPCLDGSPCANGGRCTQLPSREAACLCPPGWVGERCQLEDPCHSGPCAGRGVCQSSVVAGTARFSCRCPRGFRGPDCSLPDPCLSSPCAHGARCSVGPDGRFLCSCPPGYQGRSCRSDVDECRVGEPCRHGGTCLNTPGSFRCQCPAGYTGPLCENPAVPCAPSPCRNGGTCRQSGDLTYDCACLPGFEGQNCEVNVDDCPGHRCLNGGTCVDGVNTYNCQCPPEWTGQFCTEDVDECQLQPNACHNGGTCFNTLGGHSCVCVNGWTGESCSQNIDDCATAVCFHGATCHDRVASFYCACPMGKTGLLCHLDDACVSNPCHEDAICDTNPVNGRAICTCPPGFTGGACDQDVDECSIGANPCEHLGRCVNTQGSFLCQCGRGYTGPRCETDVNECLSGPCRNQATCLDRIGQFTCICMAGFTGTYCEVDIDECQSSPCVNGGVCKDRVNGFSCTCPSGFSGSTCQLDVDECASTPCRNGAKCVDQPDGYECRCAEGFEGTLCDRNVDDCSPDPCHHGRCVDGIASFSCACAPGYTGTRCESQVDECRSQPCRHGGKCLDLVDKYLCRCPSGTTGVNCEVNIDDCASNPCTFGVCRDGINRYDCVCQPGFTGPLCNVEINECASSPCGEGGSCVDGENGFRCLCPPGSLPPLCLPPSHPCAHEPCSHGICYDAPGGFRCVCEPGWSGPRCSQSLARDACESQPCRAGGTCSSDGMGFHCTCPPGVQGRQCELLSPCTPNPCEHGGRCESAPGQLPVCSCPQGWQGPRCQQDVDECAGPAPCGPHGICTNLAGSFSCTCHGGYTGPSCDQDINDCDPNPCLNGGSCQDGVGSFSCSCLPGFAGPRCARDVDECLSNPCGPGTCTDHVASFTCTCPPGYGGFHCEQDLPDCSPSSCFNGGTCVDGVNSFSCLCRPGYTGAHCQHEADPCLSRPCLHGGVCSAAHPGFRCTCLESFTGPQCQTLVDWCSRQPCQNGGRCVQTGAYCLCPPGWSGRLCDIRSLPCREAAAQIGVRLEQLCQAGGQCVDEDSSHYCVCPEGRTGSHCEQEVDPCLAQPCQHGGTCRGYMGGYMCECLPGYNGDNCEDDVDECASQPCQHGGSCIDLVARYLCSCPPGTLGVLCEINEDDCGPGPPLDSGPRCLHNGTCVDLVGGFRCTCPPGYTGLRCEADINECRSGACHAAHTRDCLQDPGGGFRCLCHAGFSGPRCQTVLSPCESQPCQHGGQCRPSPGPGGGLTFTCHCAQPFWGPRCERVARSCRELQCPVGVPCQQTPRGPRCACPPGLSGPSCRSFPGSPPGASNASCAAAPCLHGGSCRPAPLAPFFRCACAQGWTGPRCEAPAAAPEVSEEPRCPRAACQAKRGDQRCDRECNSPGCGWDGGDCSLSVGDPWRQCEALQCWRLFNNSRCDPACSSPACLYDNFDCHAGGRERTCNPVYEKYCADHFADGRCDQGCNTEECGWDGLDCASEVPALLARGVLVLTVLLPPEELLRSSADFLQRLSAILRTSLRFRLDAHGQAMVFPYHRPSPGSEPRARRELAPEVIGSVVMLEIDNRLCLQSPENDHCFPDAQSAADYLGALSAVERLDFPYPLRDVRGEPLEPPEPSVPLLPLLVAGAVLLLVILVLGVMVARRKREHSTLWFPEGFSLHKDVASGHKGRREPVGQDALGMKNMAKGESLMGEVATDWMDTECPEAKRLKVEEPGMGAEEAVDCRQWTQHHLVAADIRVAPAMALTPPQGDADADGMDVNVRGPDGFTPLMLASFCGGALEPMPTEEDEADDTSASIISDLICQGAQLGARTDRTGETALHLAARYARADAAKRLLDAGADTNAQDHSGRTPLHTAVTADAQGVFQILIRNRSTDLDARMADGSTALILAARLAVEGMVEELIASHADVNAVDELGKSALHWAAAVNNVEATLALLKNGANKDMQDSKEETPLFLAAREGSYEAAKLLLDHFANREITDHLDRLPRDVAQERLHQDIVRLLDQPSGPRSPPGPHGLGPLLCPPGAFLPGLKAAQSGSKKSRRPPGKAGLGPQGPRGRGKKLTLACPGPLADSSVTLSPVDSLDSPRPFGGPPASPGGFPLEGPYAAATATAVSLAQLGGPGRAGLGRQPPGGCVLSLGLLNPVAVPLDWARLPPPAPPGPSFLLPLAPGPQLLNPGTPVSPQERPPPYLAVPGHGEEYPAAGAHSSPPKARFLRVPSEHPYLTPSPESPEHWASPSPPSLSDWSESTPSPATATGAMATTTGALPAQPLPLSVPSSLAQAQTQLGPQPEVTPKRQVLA
Assay [20] is described as follows: probe aEGFR binding to arrayed compounds – biochemical, biotinylated probe, 635/667 nm fluorescence, primary screen (AID 1097).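 Further: probe is a biotinylated anti-EGFR antibody binding compounds printed on slides; score combines fluorescence near 667 nm and signal to noise of each spot.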 The conditions noted are these: small-molecule microarray, higher = more signal.

Take `COCC1=C([C@H](O)CCc2ccccc2)[C@H](CO)n2c(=O)n(-c3ccccc3)c(=O)n2C1`: the composite z-score in assay [1] was -0.13; in assay [2] it was -0.235; in [3], -0.112; in [4] it was 0.204; in assay [5] it was -0.423; in assay [6], -0.675. Further, the composite z-score in [7] is -0.416; in assay [9], -0.371; in assay [10], -0.156; in [11], -0.872; in assay [15], -0.728; in assay [17], -0.0146. Also, the results for the composite z-score in assay [18], in assay [19] and in [20] were -0.0338, -0.907 and -0.253, respectively. Besides, the z-score is -3.19 (inactive) in assay [8]; -1.47 (inactive) in assay [12]; -1.41 (inactive) in [13]; -0.259 (inactive) in assay [14]; 2.86 (inactive) in [16].

On to `CN(C)CCCC[C@@H]1NC(=O)[C@H]2C[C@@H](C(=O)NCc3ccc(F)cc3)[C@@H](c3ccc(O)cc3)N2C1=O`, for which the composite z-score in assay [1] is 0.0653; in [2] it was 0.412; in assay [3] it was -0.0904; in assay [4], 0.268; in [5], 0.201; in [6], 0.865. The composite z-score in assay [7] was 1.25; in assay [9] it was -0.0224; in [10] it was 0.028; in assay [11], 1.56; in assay [15], 1.42; in assay [17] it was 0.0672. The composite z-score was 1.78 in assay [18], 0.719 in assay [19] and 0.0579 in assay [20]. Also, the z-score in [8] was 1.07 (inactive); in assay [12], -0.42 (inactive); in [13], -1.1 (inactive); in assay [14], -0.462 (inactive); in assay [16], 0.539 (inactive).

As to `C#CCN=C(N)N`, the composite z-score in assay [1] was -0.504; in assay [2] it was 0.147; in assay [3], -0.127; in assay [4], 0.209; in [5], 0.389; in assay [6], 0.748. Moreover, the composite z-score is 1.01 in assay [7]; 0.224 in assay [9]; -0.226 in assay [10]; 0.21 in [11]; 0.737 in [15]; -0.18 in assay [17]. In addition, the composite z-score was found to be 0.759 in assay [18], 0.562 in assay [19] and 0.0768 in assay [20]. Moreover, the z-score is 0.007 (inactive) in assay [8]; -0.303 (inactive) in assay [12]; -0.349 (inactive) in assay [13]; -0.247 (inactive) in assay [14]; -0.291 (inactive) in [16].

As for `C=CCC(OC(C)=O)[C@@H]1[C@@H](N(Cc2cccc3ccccc23)C(=O)c2ccc(C)cc2)c2cc(OCCCO)ccc2N1C(=O)c1ccc2ccccc2n1` (stereo not given in full), the composite z-score is -0.0635 in [1]; 0.552 in [2]; 0.01 in assay [3]; 0.238 in assay [4]; -0.327 in [5]; -0.157 in assay [6]. The composite z-score in [7] stood at 0.0751; in assay [9], 0.223; in assay [10] it was 0.386; in assay [11], 0.56; in assay [15], 0.563; in assay [17], 0.0748. Also, the composite z-score in assay [18] is 0.708; in [19] it was 0.209; in assay [20], -0.0437. Moreover, the z-score was -1.44 (inactive) in [8]; -2.04 (inactive) in [12]; 0.378 (inactive) in assay [13]; -0.6 (inactive) in assay [14]; 1.21 (inactive) in [16].

Take `COCCOC(=O)N1C(=O)[C@@]2(c3cc(C#CCCO)ccc31)[C@H](C(=O)N1CCN(c3ncccn3)CC1)[C@H]1C(=O)O[C@H](c3ccccc3)[C@H](c3ccccc3)N1[C@@H]2c1ccc(O)cc1`: the composite z-score in assay [1] is -0.782; in [2] it was 0.219; in [3] it was 0.0243; in assay [4], 0.534; in assay [5] it was 0.376; in [6] it was 0.926. Further, the composite z-score is 1.24 in [7]; -0.3 in assay [9]; -0.367 in assay [10]; 1.54 in assay [11]; 2.04 in assay [15]; -0.299 in [17]. Moreover, the composite z-score in assay [18] is 0.865; in assay [19] it was 0.945; in assay [20], -0.219. The z-score in assay [8] is -1.3 (inactive); in assay [12], 0.114 (inactive); in [13], -0.161 (inactive); in [14] it was 1.63 (inactive); in assay [16], 1.49 (inactive).
